Test results from PubChem BioAssay.
Active and inactive are the calls of the source. Unless noted, no rule for the calls is given here.

Experiments:
[1] = compounds binding Alexa647 anti-His antibody – biochemical, small-molecule microarray, 635 nm fluorescence, artefact control for SMM control protein annotation, primary screen (AID 1128); conditions: higher = more signal;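 also: score merges feature fluorescence with signal-to-noise for each printed compound spot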
[2] = test system: Human papillomavirus type 1a E7 protein (residues 1-88); experiment: HPV1a E7 small-molecule binders, primary screen, biochemical, small-molecule microarray, residues 1-88, 635 nm (AID 1129); conditions: small-molecule microarray binding, fluorescence 635 nm; higher = more signal
[3] = target: Focal adhesion kinase 1 (Homo sapiens) (UniProt Q05397); experiment: PTK2 protein binding on printed compound slides – biochemical, small-molecule microarray, 635/667 nm fluorescence, BSA, DTT, primary screen (AID 1130); conditions: 635 nm fluorescence, higher = more signal;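 also: composite of spot emission at 667 nm and signal to noise over triplicate slides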
[4] = test system: Fibrinogen (Alexa647-labelled); experiment: Alexa647-fibrinogen binding to printed small molecules – biochemical, small-molecule microarray, 635/667 nm fluorescence, artefact control for SMM control-protein annotation, profiling panel (AID 1131); conditions: fibrinogen-A647 binding fluorescence, higher = more signal;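 also: z-score merges 667 nm fluorescence with per-spot signal-to-noise over triplicate slides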
[5] = target: Follistatin (Homo sapiens) (UniProt P19883); experiment: FST protein binding to printed compounds – biochemical, small-molecule microarray, 635/667 nm fluorescence, primary screen (AID 1132); conditions: 635 nm fluorescence, higher = more signal
[6] = target: Fibroblast growth factor 2 (Homo sapiens) (UniProt P09038); experiment: basic fibroblast growth factor binding to printed compounds – biochemical, small-molecule microarray, 635/667 nm fluorescence, primary screen (AID 1133); conditions: FGF2, fluorescence 635/667, higher = more signal
[7] = JC-1 mitochondrial potential readout, lung cancer cells – cell-based, A549, JC-1 fluorescence, basal, 24 h, 100 nL, profiling panel (AID 1138); conditions: higher = more signal;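 also: A549 lung adenocarcinoma cells under basal conditions with no added stimulus; test concentration not given here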
[8] = test system: Lefty1; experiment: Lefty1 protein binding to printed compounds – biochemical, small-molecule microarray, 635/667 nm fluorescence, primary screen (AID 1139); conditions: fluorescence 635/667, higher = more signal
[9] = test system: wheat germ agglutinin (Triticum aestivum), Alexa647-labelled; experiment: Alexa647-WGA lectin binding to printed small molecules – biochemical, small-molecule microarray, 635/667 nm fluorescence, artefact control for SMM control-protein annotation, profiling panel (AID 1140); conditions: WGA-A647 binding, 635 nm fluorescence, higher = more signal;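 also: score merges 667 nm feature emission with signal to noise over triplicate slides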
[10] = target: Luciferin 4-monooxygenase (Photinus pyralis) (UniProt P08659); experiment: inhibition of purified Photinus pyralis luciferase – biochemical, luminescence, purified enzyme, 2006 set, primary screen (AID 1141); conditions: purified firefly luciferase, SteadyGlo luminescence, 30 min; higher = more signal, called active from +8 up or from −8 down;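 also: cell-free assay with purified firefly luciferase at 100 ng per well in PBS; test concentration not given here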
[11] = test system: Wnt5a (protein binding on small-molecule microarray); experiment: small molecules binding Wnt5a protein – biophysical, small-molecule microarray, 635/667 nm fluorescence, primary screen (AID 1142); conditions: 635 nm fluorescence, higher = more signal;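 also: fluorescence read at 667 nm with signal to noise per printed feature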
[12] = ATP-based viability of Huh7 replicon cells – cell-based, CellTiter-Glo luminescence, basal, 48 h, cytotoxicity control for HCV replication inhibitor project, primary screen (AID 1143); conditions: higher = more signal, called active from +8 up or from −8 down;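 also: Huh7 hepatoma cells carrying a hepatitis C replication reporter with no stimulus; test concentration not given here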
[13] = Pseudomonas biofilm growth suppression – PAO1 strain, BacTiter-Glo luminescence, LB-PBS, primary screen (AID 1144); conditions: P. aeruginosa PAO1 biofilm, 12 h, higher = more signal
[14] = basal CRE-LacZ reporter activity in PC12 – cell-based, unstimulated, primary screen (AID 1145); conditions: no forskolin, luminescence, 4.5 h, higher = more signal, called active from +8 up or from −8 down
[15] = forskolin-driven CRE-LacZ activity in PC12 – cell-based, CRE-LacZ reporter, forskolin-stimulated, primary screen (AID 1146); conditions: luminescence, 4.5 h, higher = more signal, called active from +8 up or from −8 down;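 also: PC12 cells with 6xCRE LacZ reporter stimulated by forskolin 10 µM; beta-galactosidase reporter signal reflecting CREB driven transcription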
[16] = target: Streptavidin (Streptomyces avidinii) (UniProt P22629); experiment: compounds binding control protein streptavidin – biophysical, small-molecule microarray, 635/667 nm fluorescence, artefact control for SMM compound annotation, primary screen (AID 1147); conditions: higher = more signal;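 also: signal reflects streptavidin binding to arrayed compounds as a control protein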
[17] = probe aInhba binding on compound microarray – biochemical, small-molecule microarray, 635/667 nm fluorescence, primary screen (AID 1148); conditions: higher = more signal;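 also: score merges 667nm spot fluorescence with signal-to-noise for antibody binding to printed compounds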
[18] = target: Torsin-1A (Homo sapiens) (UniProt O14656); experiment: TOR1A wild-type binding on microarray – cell lysate, small-molecule microarray, lysate, 635/667 nm, primary screen (AID 1149); conditions: COS7 hTOR1A-WT lysate, 635 nm fluorescence, higher = more signal
[19] = target: Torsin-1A (Homo sapiens) (UniProt O14656); experiment: torsin A mutant lysate binding on microarrays – cell lysate, small-molecule microarray, COS7 lysate, 635/667 nm fluorescence, primary screen (AID 1150); conditions: COS7 hTOR1A mutant lysate, 635 nm fluorescence, higher = more signal;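 also: score pools 667 nm emission and signal to noise measuring lysate protein binding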
[20] = test system: Sonic hedgehog protein (Shh); experiment: Sonic hedgehog microarray binding compounds – biochemical, small-molecule microarray, 635/667 nm fluorescence, primary screen (AID 1151); conditions: 635 nm fluorescence, higher = more signal;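 also: Shh protein binding to compounds spotted on small-molecule microarray slides; score combines spot fluorescence intensity with signal-to-noise across triplicate slides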

Chain of Luciferin 4-monooxygenase (Photinus pyralis) (P08659 whole entry, looked up): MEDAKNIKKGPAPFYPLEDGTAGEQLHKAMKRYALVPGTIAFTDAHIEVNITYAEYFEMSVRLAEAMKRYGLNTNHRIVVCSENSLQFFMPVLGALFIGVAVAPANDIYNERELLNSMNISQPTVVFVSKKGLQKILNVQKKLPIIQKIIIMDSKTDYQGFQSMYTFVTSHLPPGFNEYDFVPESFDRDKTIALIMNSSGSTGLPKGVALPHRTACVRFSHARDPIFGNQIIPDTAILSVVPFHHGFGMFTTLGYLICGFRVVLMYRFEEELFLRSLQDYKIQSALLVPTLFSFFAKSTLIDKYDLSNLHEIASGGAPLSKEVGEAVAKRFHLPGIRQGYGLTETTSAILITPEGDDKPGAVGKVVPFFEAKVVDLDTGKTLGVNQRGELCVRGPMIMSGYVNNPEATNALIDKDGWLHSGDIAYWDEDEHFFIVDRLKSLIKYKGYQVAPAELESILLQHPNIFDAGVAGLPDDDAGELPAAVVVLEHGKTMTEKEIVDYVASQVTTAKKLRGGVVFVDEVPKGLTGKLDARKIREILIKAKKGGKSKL
Chain of Fibroblast growth factor 2 (Homo sapiens) (P09038 whole entry, looked up): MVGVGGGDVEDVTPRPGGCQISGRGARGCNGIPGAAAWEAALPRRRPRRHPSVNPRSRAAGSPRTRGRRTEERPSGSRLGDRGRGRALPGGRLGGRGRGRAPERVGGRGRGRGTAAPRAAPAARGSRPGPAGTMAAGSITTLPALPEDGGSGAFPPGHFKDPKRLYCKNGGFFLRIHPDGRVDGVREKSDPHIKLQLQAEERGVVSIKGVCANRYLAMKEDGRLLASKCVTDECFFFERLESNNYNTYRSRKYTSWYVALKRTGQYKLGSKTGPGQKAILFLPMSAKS
Chain of Follistatin (Homo sapiens) (P19883 whole entry, looked up): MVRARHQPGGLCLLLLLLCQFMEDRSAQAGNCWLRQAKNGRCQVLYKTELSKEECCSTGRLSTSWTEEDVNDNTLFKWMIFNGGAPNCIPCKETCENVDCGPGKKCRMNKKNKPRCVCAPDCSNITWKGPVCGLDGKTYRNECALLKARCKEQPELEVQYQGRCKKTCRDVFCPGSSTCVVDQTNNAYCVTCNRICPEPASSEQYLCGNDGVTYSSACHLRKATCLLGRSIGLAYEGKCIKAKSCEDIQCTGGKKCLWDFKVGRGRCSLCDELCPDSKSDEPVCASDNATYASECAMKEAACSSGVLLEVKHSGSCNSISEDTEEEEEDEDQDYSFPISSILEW
Chain of Torsin-1A (Homo sapiens) (O14656 whole entry, looked up): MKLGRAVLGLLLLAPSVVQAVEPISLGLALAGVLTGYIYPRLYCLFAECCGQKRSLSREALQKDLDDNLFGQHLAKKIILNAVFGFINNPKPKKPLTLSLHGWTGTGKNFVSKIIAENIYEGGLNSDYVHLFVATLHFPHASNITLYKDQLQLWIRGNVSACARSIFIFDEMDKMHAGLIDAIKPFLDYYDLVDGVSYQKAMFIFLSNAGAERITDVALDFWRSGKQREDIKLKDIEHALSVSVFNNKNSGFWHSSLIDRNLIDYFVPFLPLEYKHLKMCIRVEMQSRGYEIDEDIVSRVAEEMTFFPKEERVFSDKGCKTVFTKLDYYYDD
Chain of Focal adhesion kinase 1 (Homo sapiens) (Q05397 whole entry, looked up): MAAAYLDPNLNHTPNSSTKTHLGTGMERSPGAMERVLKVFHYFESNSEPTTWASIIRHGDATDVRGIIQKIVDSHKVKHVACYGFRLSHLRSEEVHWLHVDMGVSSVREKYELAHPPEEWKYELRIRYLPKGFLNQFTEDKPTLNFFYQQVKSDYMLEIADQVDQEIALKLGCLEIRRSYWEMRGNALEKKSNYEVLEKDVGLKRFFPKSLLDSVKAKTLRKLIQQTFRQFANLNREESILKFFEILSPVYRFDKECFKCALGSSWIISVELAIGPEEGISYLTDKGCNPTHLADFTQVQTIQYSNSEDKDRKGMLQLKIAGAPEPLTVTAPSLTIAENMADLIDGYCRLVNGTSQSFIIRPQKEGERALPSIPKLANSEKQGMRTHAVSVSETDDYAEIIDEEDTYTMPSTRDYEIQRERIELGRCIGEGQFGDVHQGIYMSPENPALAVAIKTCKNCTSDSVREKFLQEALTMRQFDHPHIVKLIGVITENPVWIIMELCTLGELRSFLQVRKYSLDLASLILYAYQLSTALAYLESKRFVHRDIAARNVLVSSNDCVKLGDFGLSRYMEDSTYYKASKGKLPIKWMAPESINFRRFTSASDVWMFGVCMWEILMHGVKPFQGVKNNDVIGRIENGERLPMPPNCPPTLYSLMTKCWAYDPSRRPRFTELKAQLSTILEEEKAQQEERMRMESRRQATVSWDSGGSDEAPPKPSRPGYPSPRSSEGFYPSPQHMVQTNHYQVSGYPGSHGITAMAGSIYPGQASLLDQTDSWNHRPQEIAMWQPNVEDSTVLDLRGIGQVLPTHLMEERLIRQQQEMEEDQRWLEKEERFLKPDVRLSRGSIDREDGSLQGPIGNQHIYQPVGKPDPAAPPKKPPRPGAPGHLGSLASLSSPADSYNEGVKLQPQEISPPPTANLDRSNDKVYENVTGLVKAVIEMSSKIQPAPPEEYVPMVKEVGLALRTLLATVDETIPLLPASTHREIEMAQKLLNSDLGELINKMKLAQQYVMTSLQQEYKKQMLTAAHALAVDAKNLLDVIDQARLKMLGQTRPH
Chain of Streptavidin (Streptomyces avidinii) (P22629 whole entry, looked up): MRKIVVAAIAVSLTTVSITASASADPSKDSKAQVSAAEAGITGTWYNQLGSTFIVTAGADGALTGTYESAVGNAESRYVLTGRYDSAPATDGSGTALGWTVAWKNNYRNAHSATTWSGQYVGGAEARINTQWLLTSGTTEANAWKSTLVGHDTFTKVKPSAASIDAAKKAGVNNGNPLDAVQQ

Structure (SMILES) | composite z-score [1] | composite z-score [2] | composite z-score [3] | composite z-score [4] | composite z-score [5] | composite z-score [6] | z-score [7] | composite z-score [8] | composite z-score [9] | z-score [10] | composite z-score [11] | z-score [12] | z-score [13] | z-score [14] | z-score [15] | composite z-score [16] | composite z-score [17] | composite z-score [18] | composite z-score [19] | composite z-score [20]
CC(CCN1CCCCc2nc(C)c(C)cc21)=NOC[C@@H](O)[C@H]1O[C@@H]2OC(C)(C)O[C@@H]2[C@H]1O | 3.04 | -0.491 | -0.319 | 1.01 | 0.416 | 0.937 | -0.584 | 1 | -0.163 | 0.766 (inactive) | 0.228 | 1.06 (inactive) | -0.0386 (inactive) | -0.0824 (inactive) | 1.41 (inactive) | -0.0979 | -0.248 | 0.477 | 0.296 | 1.62
CCOC(=O)[C@H](Cc1ccccc1)NC(=O)CCC1CC(OC(=O)NCCc2ccc(F)cc2)CC2(CCCC(COC(=O)NCCOc3ccccc3)O2)O1 (stereo not given in full) | 0.569 | 1.18 | 0.237 | 0.855 | 0.557 | 1.24 | 0.678 | 1.29 | 0.362 | 0.46 (inactive) | 0.424 | -0.715 (inactive) | -0.661 (inactive) | -0.253 (inactive) | 0.327 (inactive) | 0.751 | -0.0762 | 0.227 | 1.11 | 1.23
CCN1C(=O)[C@H]2[C@H]3[C@H](O)[C@H](O)CC(=NNC(=O)OCc4ccccc4)[C@H]3CC[C@H]2C1=O | 0.0371 | -0.601 | -0.117 | 0.0307 | -0.238 | 0.215 | -0.538 | 0.235 | 0.136 | 0.69 (inactive) | 0.038 | -0.0436 (inactive) | 0.877 (inactive) | -0.119 (inactive) | -0.497 (inactive) | 0.214 | -0.0719 | -0.211 | 0.223 | -0.486
COC(=O)C1=C(C)N(Cc2ccccc2)C2=C3C(=O)OCC[C@@H]3[C@@](O)(C(=O)OC)C(=O)N2[C@@H]1c1ccccc1 | 0.0356 | 0.0787 | 0.19 | 0.332 | 0.384 | 0.402 | 1.48 | 0.836 | 0.0974 | -0.653 (inactive) | 0.226 | -0.0119 (inactive) | -0.356 (inactive) | 4.9 (inactive) | -1.1 (inactive) | 0.299 | -0.0221 | -0.154 | 0.319 | 0.404
O=C1C=C[C@@H](O)[C@@H]2[C@@H]3C(=O)N(Cc4ccc5c(c4)OCO5)C(=O)[C@@H]3CC[C@@H]12 | 0.314 | 0.867 | 0.185 | 0.546 | 0.382 | 0.569 | -0.635 | 0.585 | 0.0599 | -0.276 (inactive) | 0.538 | -0.655 (inactive) | 0.917 (inactive) | -0.567 (inactive) | -0.332 (inactive) | 0.283 | -0.307 | 0.376 | 0.123 | 0.499
